Bioassay records (PubChem)
SW480 rerep: DNA re-replication induction in SW480 cells. SW480 DNA re-replication, Hoechst DNA content imaging, 48 h. Potency, µM (titrated, usually from 46.1 µM), actives largely listed as activators. 1.8% of 340,000 active; further: nearly all actives have a fitted effect of over 55% in size
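SW480 cells exposed to compounds for 48 hr at 37 C, 5% CO2, then Hoechst-stained 40 min. Nuclear DNA content imaged by fluorescence scanning (405 nm excitation, 500-530 nm emission); re-replication scored as increased high-intensity nuclei.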
MCF10A rerep: DNA re-replication induction in MCF 10a cells; MCF 10A DNA re-replication, Hoechst nuclear intensity, 48 h; 2.9% of 350,000 active; Potency, µM (doses to about 46.1 µM), usual class: activators; further: nearly all actives have a fitted effect of over 50% in size
KB-3-1 tox: KB-3-1 parental cell cytotoxicity; KB-3-1 viability, CellTiter-Glo ATP luminescence, 72 h; Potency, µM (titrated, usually from 46.1 µM), actives largely listed as cytotoxic; 1.4% of 400,000 active; further: nearly all actives have a fitted effect of over 60% in size
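Cytotoxicity measured as CellTiter-Glo luminescence after 72 h at 37 C. Compound titrations were pinned onto drug-naive KB-3-1 parental adenocarcinoma cells grown in DMEM with 10% FBS, and normalized data fitted to concentration-response curves.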
RORg inh: inhibitors of mouse ROR gamma transcriptional activity. Potency, µM (series often up to 53.6 µM), most hits filed as inhibitors. 5.4% of 310,000 active. Drosophila S2 Gal4-RORgamma UAS-luciferase reporter, 20 h. AID 2551; further: nearly all actives have a fitted effect of over 60% in size
Target sequence (P51450 whole entry, looked up, the tested form may be a part): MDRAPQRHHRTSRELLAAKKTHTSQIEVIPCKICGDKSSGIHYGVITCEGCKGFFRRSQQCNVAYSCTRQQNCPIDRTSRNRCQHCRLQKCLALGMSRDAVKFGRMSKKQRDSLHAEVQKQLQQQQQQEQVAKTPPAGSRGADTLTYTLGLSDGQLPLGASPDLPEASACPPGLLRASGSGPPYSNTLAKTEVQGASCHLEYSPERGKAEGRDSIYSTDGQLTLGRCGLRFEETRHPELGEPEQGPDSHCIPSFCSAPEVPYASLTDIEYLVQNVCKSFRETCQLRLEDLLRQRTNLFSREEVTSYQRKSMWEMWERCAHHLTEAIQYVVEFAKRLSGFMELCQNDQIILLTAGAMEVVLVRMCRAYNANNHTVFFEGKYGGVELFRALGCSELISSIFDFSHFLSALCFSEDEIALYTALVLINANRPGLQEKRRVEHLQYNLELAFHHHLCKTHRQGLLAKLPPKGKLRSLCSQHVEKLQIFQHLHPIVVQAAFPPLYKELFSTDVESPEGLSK
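Stably transfected Drosophila Schneider cells are the test system, with ROR gamma fused to Gal4 and luciferase under UAS control; luminescence is read after 20 hr of 700 uM copper sulfate induction at ambient temperature.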
Gal4-VP16 FLuc: Gal4-VP16 reporter inhibition counter-screen; Drosophila S2 Gal4-VP16 UAS-luciferase, luminescence, 20 h; Potency, µM (highest dose often 53.6 µM), most hits filed as inhibitors; 3.5% of 310,000 active; AID 2546;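 further: Gal4-VP16 expression switched on by copper sulfate through the metallothionein promoter; nearly all actives have a fitted effect of over 50% in size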
KB-V1 MDR tox: KB-V1 MDR subline cytotoxicity; KB-V1 MDR cells viability, CellTiter-Glo, 72 h; Potency, µM (doses to about 46.1 µM), actives largely listed as cytotoxic; 3.4% of 400,000 active; AID 1347076; further: nearly all actives have a fitted effect of over 60% in size
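Luminescent ATP read-out (CellTiter-Glo, 10 min) measures survival of drug-selected KB-V1 MDR cells after 72 h, 37 degrees C compound exposure. Medium: phenol-red-free DMEM, 10% FBS. Values from fitted concentration-response curves.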
Large screens that a line does not name were inactive; ! = not confirmed by another sample. Only some compounds are listed: those with a hit (about 10% of all), similar ones and a draw of the others. The call rests on the fitted dose curve; in most records, active means well fitted curve in the direction sought with a large enough effect; inconclusive means small, poorly fitted or top-dose-only effect, or another doubt; inactive means no such curve, though single readings can be large; an effect the other way counts as inactive or inconclusive.

O=C(NCC1CCCO1)c1cc2ccccc2nc1Cl (centres undefined)	MCF10A rerep 0.73µM
CC(C)Cn1c(SCC(=O)N2CCN(C(=O)c3ccco3)CC2)nc2ccccc2c1=O	MCF10A rerep 0.65µM
O=C(N/N=C/c1ccncc1)c1ccc(-n2cccc2)cc1	none
CCN(CC)Cc1nc2c(c(=O)[nH]1)C1(CCCC1)Cc1ccccc1-2	MCF10A rerep inconclusive, RORg inh 2.8µM, Gal4-VP16 FLuc 11µM
CCC1(C)N=C(c2ccc3c(c2)OCO3)CC(c2ccccc2O)N1 (centres undefined)	SW480 rerep 14.6µM, MCF10A rerep 7.31µM, RORg inh inconclusive
COc1ccccc1-c1ccc(/C=C2/C=C(CC(C)C)OC2=O)o1	MCF10A rerep inconclusive
NNc1nc(-c2ccccc2Cl)nc2sc3c(c12)CCCC3	SW480 rerep inconclusive, KB-3-1 tox inconclusive, RORg inh inconclusive, Gal4-VP16 FLuc inconclusive, KB-V1 MDR tox 4.6µM
COC(=O)c1cccc(-n2nnnc2SCC(=O)Nc2nc3c(s2)CCCC3)c1	none
CCN(CC)C(=O)c1sc2nc(N3CCOCC3)c3c(c2c1N)CCCC3	MCF10A rerep inconclusive, KB-V1 MDR tox 4.6µM
CC[C@H](C)[C@H](NC(=O)[C@H](C)NC(=O)[C@@H](N)C(C)C)C(=O)N[C@H](C(=O)N[C@H](C(=O)N[C@@H](CC(C)C)C(=O)N[C@H](C(=O)N[C@@H](CCCCN)C(=O)O)C(C)C)C(C)C)[C@@H](C)O	none (no result: SW480 rerep, MCF10A rerep, KB-3-1 tox, KB-V1 MDR tox)
CCC12CN3CC(C)(CN(C1)C3c1c[nH]c3ccc(OC)cc13)C2=O (centres undefined)	KB-V1 MDR tox inconclusive (no result: SW480 rerep, MCF10A rerep, RORg inh, Gal4-VP16 FLuc)
CC1CCC(C(C)C)C(OCC(O)CNC(C)c2ccccc2)C1 (centres undefined)	MCF10A rerep 16.4µM, KB-3-1 tox inconclusive, RORg inh inconclusive, Gal4-VP16 FLuc inconclusive, KB-V1 MDR tox 20.6µM
CCn1c(C)nc2cc(S(=O)(=O)N3CCCCC3)ccc21	Gal4-VP16 FLuc inconclusive
CCCCCCCCCCCCCCCCCCN(CCCCCCCCCCCCCCCCCC)c1ccc(/C=C/c2ccc(C=O)cc2)cc1	none (no result: SW480 rerep, MCF10A rerep, RORg inh, Gal4-VP16 FLuc)
CN1C(=O)/C(=C/c2ccccc2OCc2ccccc2)NC1=S	RORg inh 7.1µM, Gal4-VP16 FLuc inconclusive
COC(=O)c1ccc(C(NC(=O)OCc2ccccc2)/C(=C/[C@@H](C)C(=O)NCc2cc(F)cc(F)c2)c2cccnc2)cc1 (some centres undefined)	none (no result: SW480 rerep, MCF10A rerep, KB-3-1 tox, KB-V1 MDR tox)
CN(C)S(=O)(=O)c1cccc(NC(=O)CSc2cccc3cccnc23)c1	SW480 rerep inconclusive, MCF10A rerep inconclusive, KB-3-1 tox inconclusive, RORg inh 10µM, Gal4-VP16 FLuc inconclusive, KB-V1 MDR tox inconclusive
Cc1cc(C)cc(N2C(=O)CC(Sc3nnnn3-c3ccccc3)C2=O)c1 (centres undefined)	MCF10A rerep inconclusive, RORg inh inconclusive, Gal4-VP16 FLuc 7.1µM
CCOC(=O)N1CCC(N(C(=O)Nc2cccc(OC)c2)C(C)CC)CC1 (centres undefined)	KB-V1 MDR tox 18µM
CCCCCCCCN1C(=O)[C@H](CC(=O)NCCCOC)C[C@@]2(C(=O)OC)CC(C)(C)CC=C12	none (no result: SW480 rerep, MCF10A rerep, RORg inh, Gal4-VP16 FLuc)
S=C(NCc1ccco1)N/N=C/c1cccnc1	SW480 rerep inconclusive, RORg inh 11µM, Gal4-VP16 FLuc inconclusive
COC(=O)c1sc(NC(=O)CCCn2nc([N+](=O)[O-])cc2C)c(C(=O)OC)c1C	KB-V1 MDR tox 0.92µM
CC1=C(C(=O)N(C(C)C)C(C)C)CC(CC(=O)NCCc2ccccn2)C(=O)N1CCC1=CCCCC1 (centres undefined)	KB-3-1 tox 20.6µM (no result: SW480 rerep, MCF10A rerep, RORg inh, Gal4-VP16 FLuc)
O=C(c1cc(-c2ccc(Cl)cc2)on1)N1CCOCC1	RORg inh 10µM, Gal4-VP16 FLuc inconclusive
COc1cccc(NC(=S)N(CCCN2CCCC2)Cc2cccn2Cc2ccc(Cl)cc2)c1	SW480 rerep inconclusive, KB-3-1 tox inconclusive, RORg inh inconclusive, Gal4-VP16 FLuc inconclusive, KB-V1 MDR tox inconclusive
O=Cc1c(Cl)nc2ccccn2c1=O	SW480 rerep inconclusive, MCF10A rerep 26µM, KB-V1 MDR tox inconclusive
OC[C@H](S)CS	MCF10A rerep 9.4µM, KB-3-1 tox inconclusive, Gal4-VP16 FLuc inconclusive
CCOC(=O)N/N=C/c1cn(CCCOc2ccc(C)cc2)c2ccccc12	SW480 rerep inconclusive, KB-3-1 tox inconclusive, RORg inh 1.41µM, Gal4-VP16 FLuc 1.78µM, KB-V1 MDR tox 20.6µM
CCCCC1(Cc2cccc([N+](=O)[O-])c2)C(=O)N(c2ccccc2)N(c2ccccc2)C1=O	SW480 rerep inconclusive, MCF10A rerep inconclusive, RORg inh 18µM, Gal4-VP16 FLuc inconclusive
N#CCCN(Cc1ccccc1)C(c1ccnc2ccccc12)c1nnnn1-c1ccc2c(c1)OCCO2 (centres undefined)	KB-V1 MDR tox inconclusive (no result: SW480 rerep, MCF10A rerep, RORg inh, Gal4-VP16 FLuc)
COc1cccc(NC(=S)NCc2cccnc2)c1	MCF10A rerep inconclusive
COC(=O)c1sc2nc3c(c(-c4cccs4)c2c1N)CCCC3	SW480 rerep 18µM, MCF10A rerep 9.2µM, KB-V1 MDR tox inconclusive
CCOC(=O)N1CCN(Cc2ccccn2)CC1	none
CCOC(=O)c1c(NC(=O)Nc2ccc(F)cc2)sc(C(=O)N(C)C)c1C	none (no result: SW480 rerep, MCF10A rerep, RORg inh, Gal4-VP16 FLuc)
O=C1/C(=C/c2ccc(N3CCOCC3)o2)SC(=Nc2ccccc2)N1CCc1c[nH]c2ccccc12	SW480 rerep inconclusive, MCF10A rerep inconclusive, KB-3-1 tox inconclusive, RORg inh 3.16µM, Gal4-VP16 FLuc 5.01µM, KB-V1 MDR tox inconclusive
Cc1nn(-c2ccccc2)c(C)c1NC(=O)COc1ccc2ccccc2c1	MCF10A rerep inconclusive, KB-3-1 tox inconclusive, KB-V1 MDR tox 15µM
CN(C)c1nc(NCc2ccccc2)nc(N/N=C/c2ccccc2F)n1	RORg inh 2.8µM, Gal4-VP16 FLuc 6.3µM (no result: SW480 rerep, MCF10A rerep, KB-3-1 tox, KB-V1 MDR tox)
Cc1ccc(-c2nc(CSc3nc4ccccc4c(=O)n3CCO)cs2)cc1	MCF10A rerep inconclusive, RORg inh inconclusive
Cc1sc(NC(=O)CSc2ncn(-c3ccccc3)n2)nc1-c1ccccc1	KB-3-1 tox inconclusive, RORg inh inconclusive, Gal4-VP16 FLuc inconclusive, KB-V1 MDR tox 23.1µM
Nc1c(Cl)ncnc1NCc1cccnc1	none
Cc1nn(CC(C)C(=O)N2CCN(S(=O)(=O)c3ccc(Cl)cc3)CC2)c(C)c1C (centres undefined)	KB-V1 MDR tox 21µM
CCN(CC)C(=O)C1=C(C)N(Cc2ccc(OC)cc2)C(=O)C(CC(=O)NC2CCCC2)C1 (centres undefined)	none (no result: SW480 rerep, MCF10A rerep, RORg inh, Gal4-VP16 FLuc)
COc1cccc(NC(=O)c2ccc(NC(C)=O)cc2)c1	KB-V1 MDR tox inconclusive
O=C(Nc1nc2ccc(C(=O)N3CCCCC3)cc2s1)C1CCCCC1	SW480 rerep 6.51µM, MCF10A rerep 4.11µM, KB-3-1 tox 5.8µM, KB-V1 MDR tox 3.66µM
